Only some compounds are listed: those with a hit (about 1.8% of all), similar ones and a draw of the others.
IkB sig inh – suppresses IkB signaling in ABC-DLBCL reporter cells | ABC-DLBCL IkBa-CBG/CBR dual luciferase ratio, 4 h; response scale: scaled: untreated 0%, proteasome inhibitor 100% | Potency, µM (titrated, usually from 57.1 µM) | hit rate 0.04% among 110,000 | AID 445; active = well fitted curve in the direction sought with a large enough effect in the signal ratio, not every such curve was filed as active; inconclusive = small, poorly fitted or top-dose-only effect, or a change in a side signal; the % refers to the signal ratio;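 also: the direction sought is a rising ratio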
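Curves were fitted separately to fusion (green), unfused (red) and ratio luminescence, then classed by r2, magnitude and activity. Cells: OCI-Ly3, 4 h compound plus doxycycline at 37C; 10 uM MG-132 defined full response.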
p53ts 39C kill – cytotoxicity in p53ts cells at nonpermissive temperature; H1299-p53A138V viability at 39C, ATP luminescence, 24 h; hit rate 1.5% among 130,000; Potency, µM (doses to about 46.1 µM), actives largely listed as cytotoxic; also: nearly all actives have a fitted effect of over 55% in size
Peg3 imprint – inducers of genomic imprint erasure in mouse ES cells; mouse ES Peg3-LacZ reporter, beta-gal luminescence, 40 h; Potency, µM (top dose mostly 60.7 µM), most hits filed as activators; hit rate 0.02% among 110,000; AID 1948
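Imprint erasure is scored as LacZ activity from the silenced maternal Peg3 allele in feeder-free female ES cells cultured 40 h with LIF. Luminescence is normalized to in-plate negative controls and fitted to the Hill equation.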
p53ts 32C tox – kills p53ts cells at the permissive temperature; H1299-p53A138V at 32C, ATP luminescence viability, 24 h; Potency, µM (series often up to 46.1 µM), most hits filed as cytotoxic; hit rate 0.93% among 130,000; AID 924; also: nearly all actives have a fitted effect of over 55% in size
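H1299-p53 A138V cells (temperature-sensitive p53) exposed 24 h to up to 46 uM compound at 32C, where p53 is wild-type in conformation. Viability read as ATP luminescence and normalised to DMSO and 100 uM tamoxifen. AC50 fitted with the Hill equation.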
A number is an active result; . = inactive; ? = inconclusive; / = no result given; ! = a repeat was not active; [ ] = remark or other dose. Unless noted, calls follow the shape of the dose curve; as a rule, active = well fitted curve in the direction sought with a large enough effect; inconclusive = small, poorly fitted or top-dose-only effect, or another doubt; inactive = no such curve, though single readings can be large; an effect the other way counts as inactive or inconclusive.

SMILES	IkB sig inh	p53ts 39C kill	Peg3 imprint	p53ts 32C tox
CC(C)Oc1ccc(C(=O)Nc2nnc3n2CCS3)cc1	.	13µM	.[10.9 µM]	?
CC(C)(C)c1ccc(-c2noc(CCC(N)=O)n2)cc1	.	?	.	?
CCc1ccc2nc(N3CCC(C(=O)NCCC(C)C)CC3)sc2c1	?	15.8µM	.[10.9 µM]	?
O=C(Nc1ccc(F)cc1)c1csc2c1CCCCC2	.	?	.[10.9 µM]	16µM
C[C@H]1[C@H](C)CC[C@@]2(C(=O)O)CC[C@]3(C)C(=CC[C@@H]4[C@@]5(C)CC[C@H](O)C(C)(C)[C@@H]5CC[C@@]43C)[C@@H]12	.[11.4 µM]	/	/	/
COc1ccc(-c2ccc3c(N)c(C(=O)c4ccc(OC)c(OC)c4)sc3n2)cc1	?	?	.[10.9 µM]	.
O=C(Nc1cccc(Br)c1)c1cc(-c2ccc3c(c2)OCCO3)on1	?	?	.[10.9 µM]	?
COC(=O)c1ccc(CSc2nc(N)cc(N)n2)cc1	.	?	.	12.6µM
O=C(Nc1ccccn1)c1cc2ccccc2o1	/	5µM	/	4.5µM
c1ccc(Nc2ccccc2Nc2ccccn2)nc1	.	.	.	.
Nc1nc(-c2ccc3c(c2)CCCC3)cs1	.	12.6µM	.	?
COc1cc(OC)cc(C(=O)Nc2cc(-c3nc4cccnc4s3)ccc2C)c1	?	.	.[10.9 µM]	.
Cn1nc(C(=O)N2CCN(c3ccc(F)cc3)CC2)c2c1-c1ccccc1SC2	.	20µM	.[10.9 µM]	?
Nc1ncnc2c1ncn2[C@@H]1O[C@@H](C(=O)NC2CC2)[C@H](O)[C@@H]1O	?	.	/	.
CCc1ccc2c(c1)NC(c1ccc(F)cc1)=NC(c1ccncc1)=N2	?	.	.[10.9 µM]	.
Cc1ccc2nc(/C(C#N)=N/O)[nH]c2c1	?	?	.	7.9µM
CCc1nn(CC(=O)NCc2ccccc2)c(=O)c2cccn12	.	20µM	.[10.9 µM]	.
CCn1c(NC(C)=O)nc2ccccc21	/	.	/	.
Cc1ccc2oc(-c3ccc(NC(=O)CCC(=O)O)cc3)nc2c1	?	16µM	.[10.9 µM]	?
CN(C)CCCNC(=O)c1ccc(Cc2nc3ccccc3[nH]2)cc1	/	.	/	.
COc1ccc(-c2cc(C(=O)Nc3c(C)nn(Cc4ccc(Cl)cc4)c3C)no2)cc1	.	.	.	.
COc1cccc(C(=O)Nc2ccc(C(=O)O)cc2)c1	.	.	.	.
Cc1c(Cl)cccc1NC(=O)CSc1nc(=O)n(Cc2ccco2)c2c1CCC2	?	.	.[10.9 µM]	.
COc1ccccc1Cn1cc(C(=O)c2ccc(Cl)cc2)c(=O)c2cc3c(cc21)OCCO3	?	?	.[10.9 µM]	.
Fc1ccccc1-c1nc(-c2ccccc2)no1	.	.	.	.
SMILES	IkB sig inh	p53ts 39C kill	Peg3 imprint	p53ts 32C tox
CCOc1cccc(-c2nc3cc(C)ccc3o2)c1	.	?	.	15.8µM
Cc1oc(-c2ccc(Cl)cc2)nc1CN1CCCC(C(=O)NCCc2ccccc2)C1 (stereo not drawn)	?	?	.[10.9 µM]	.
Cc1cc(O)c(C(C)(C)C)cc1Sc1cc(C(C)(C)C)c(O)cc1C	?	15.8µM	.	.[1.84 µM]
COc1ccc(-n2nc3c(N4CCCC(C(=O)NCc5ccccc5C)C4)nnc(C)c3c2C)cc1 (stereo not drawn)	?	?	.[10.9 µM]	?
CCCC(=O)Nc1cccc(-c2nc3cc(C)c(C)cc3o2)c1	.	?	.	16µM
CC1=CC(=C2C(=O)c3ccccc3C2=O)C=C(C)O1	.	.	.	.
CCOC(=O)c1ccc(N2C(=O)c3n[nH]c(-c4cccs4)c3C2c2cccc(F)c2)cc1 (stereo not drawn)	?	6.3µM	.[10.9 µM]	.
COc1c(O)cc2oc3cc(O)c(CC=C(C)C)c(O)c3c(=O)c2c1CC=C(C)C	.[11.4 µM]	31.6µM	.	10µM!
O=C(O)/C=C\c1c2ccc(=O)c(O)c-2oc2c(O)c(O)ccc12	.[11.4 µM]	.[9.22 µM]	.[10.9 µM]	.[9.22 µM]
COc1ccc2[nH]c3nc(SC(C)C)nnc3c2c1	?	10µM	.	16µM
CCOC(=O)c1c(C)oc2c1c(C(c1cccnc1)N1CCN(C)CC1)c(O)c1ccccc12 (stereo not drawn)	?	.	.	.
CC(C)CCNC(=O)c1cccc(Nc2nc3ccccc3n3nnnc23)c1	?	10µM	.[10.9 µM]	?
COc1cc(-c2cc(=O)c3ccccc3o2)ccc1O	.[11.4 µM]	.	.	.
O=C1C(Cl)=C(Nc2ccc(S(=O)(=O)Nc3ccccn3)cc2)C(=O)c2ccccc21	6.31µM	.[9.22 µM]	.[10.9 µM]	.[9.22 µM]
CCCCC[C@@H](O)[C@@H]1C(=O)O[C@@H](C)[C@@H](O)\C=C/C=C\C=C/C=C\C=C(\C)[C@H](O)C[C@H](O)C[C@H](O)C[C@H](O)C[C@H](O)C[C@H](O)C[C@@H]1O	.[11.4 µM]	/	/	/
Cc1oc2c(C)c3oc(=O)c(CCC(=O)N4CCCCC4)c(C)c3cc2c1C	.	.	.[10.9 µM]	.
COc1ccccc1Cn1cc(C(=O)c2ccc(Cl)cc2)c(=O)c2ccccc21	?	12.6µM	.[10.9 µM]	?
CCCS(=O)(=O)c1ncc(Cl)c(C(=O)N(Cc2ccccc2)Cc2ccco2)n1	?	3.16µM	.[10.9 µM]	?
Cc1cccc(Cn2c(N(C)Cc3ccccc3)nc3c2c(=O)[nH]c(=O)n3C)c1	.	5µM	.	6.3µM
COc1cccc(NC(=O)c2oc3ccccc3c2NC(=O)c2cc3ccccc3o2)c1	?	?	.[10.9 µM]	.
CCN(CC)S(=O)(=O)c1cccc(C(=O)Nc2ccccc2C(=O)Nc2ccc(OC)cc2)c1	?	.	.[10.9 µM]	.
Nc1ccc(N=Nc2ccccc2)c(N)c1	.	?	.	.[1.84 µM]
Cc1cccc(N2CCN(C(=O)Nc3ccc(F)cc3)CC2C)c1 (stereo not drawn)	?	.	.[10.9 µM]	.
N#C/C(=C/c1ccc(N2CCOCC2)o1)c1nc2ccccc2[nH]1	/	?	/	16µM
CCS(=O)(=O)c1ncc(Cl)c(C(=O)Nc2ccccc2)n1	?	3.98µM	.[10.9 µM]	?
SMILES	IkB sig inh	p53ts 39C kill	Peg3 imprint	p53ts 32C tox
CN(C)c1ccc(/C=N/n2ncc3ccccc32)cc1	?	16µM	.	13µM
Cc1ccc(S(=O)(=O)O[C@H]2CC(C(C)(C)C)CC[C@@H]2c2ccccc2)cc1 (stereo partly drawn)	/	/	.[10.9 µM]	/
COc1ccc(-c2coc3cc(O[C@@H]4O[C@@H](CO)[C@@H](O)[C@@H](O)[C@H]4O)cc(O)c3c2=O)cc1	.[11.4 µM]	/	/	/
CC(=O)Nc1cccc(NC(=O)CSc2ncc(-c3ccc(Cl)cc3)n2Cc2ccco2)c1	?	13µM	.	?
COc1cc(NC(=O)c2cc3c(s2)-c2ccccc2OC3)cc(OC)c1OC	?	?	.[10.9 µM]	12.6µM
CN1CC[C@@]2(CCN3CCc4c(oc5ccccc45)[C@@H]3C2)N(C)C1=O	.	.	/	.
CCc1ccc(C2=CC(c3cccc(C)c3)n3c(nc4ccccc43)N2)cc1 (stereo not drawn)	?	5µM	.[10.9 µM]	8.9µM
CC(C)c1nnc(NC(=O)c2nc(S(=O)(=O)Cc3ccccc3)ncc2Cl)s1	.	6.3µM	.[10.9 µM]	20µM
Cc1ccc(NC(=O)c2ccc(NC(=O)N3CCSc4ncccc43)cc2)c(Cl)c1	.	?	.[10.9 µM]	10µM
CCn1c(=O)c(C(=O)Nc2ccc(C(C)=O)cc2)nc2ccccc21	.	13µM	.[10.9 µM]	10µM
O=C1c2[nH]nc(-c3ccc(Br)cc3)c2C(c2cccc(O)c2)N1c1ccc(Cl)cc1 (stereo not drawn)	?	15.8µM	.[10.9 µM]	?

Source: PubChem BioAssay (National Center for Advancing Translational Sciences (NCATS))
